“And” between values parts separate entries of the source, which are not always exact repeats. Identical values can stand only once. Inconclusive results are not listed. Entries that show only a call come without a potency. Where a structure was tested more than once in an assay, its records may differ in their call. The source made the active and inactive calls. Calls follow the shape of the dose curve; as a rule, active = well fitted cell-killing curve with a large enough effect in the repeat runs; inconclusive = weak or mixed curves, or effect the other way; inactive = no such curve, though single readings can be large or run the other way.
Assay: qHTS assay to identify small molecule agonists of the farnesoid-X-receptor (FXR) signaling pathway - cell viability counter screen (AID 743218); also: nearly all actives have a fitted effect of over 45% in size
Details: FXR-bla HEK293T viability, CellTiter-Glo luminescence, 16 h; series mostly up to 62.6 µM
Summary of the method: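 Parallel cytotoxicity test: compound-treated (16 h, 37 C) HEK 293T FXR-bla reporter cells were lysed with CellTiter-Glo and luminescence recorded.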
Potency is read from the fitted curve at half-maximal effect.

| Compound | Potency |
| --- | --- |
| COc1cc(/C=C/C(=O)O[C@H]2CC[C@]34C[C@]35CC[C@]3(C)[C@@H]([C@H](C)CCC=C(C)C)CC[C@@]3(C)[C@@H]5CC[C@H]4C2(C)C)ccc1O | inactive |
| CCCCCCCCCCCCCCCC(=O)OC[C@H](O)[C@H]1OC(=O)C(O)=C1O | 38.9 µM (active) |
| Cc1c(C)c2c(c(C)c1O)CCC(C)(COc1ccc(CC3SC(=O)NC3=O)cc1)O2 (stereo not drawn) | inactive |
| COC(=O)C1=C(C)NC(C)=C(C(=O)OCC(C)C)C1c1ccccc1[N+](=O)[O-] (stereo not drawn) | inactive |
| O=[N+]([O-])c1ccccc1Nc1ccccc1 | inactive |
| CN(C)c1ccc(SC#N)cc1 | inactive |
| CCCC1O[C@@H]2C[C@H]3[C@@H]4CCC5=CC(=O)C=C[C@]5(C)[C@H]4[C@@H](O)C[C@]3(C)[C@]2(C(=O)CO)O1 (stereo partly drawn) | inactive |
| CCc1cc(Cc2cc(CC)c(N)c(CC)c2)cc(CC)c1N | 43.6 µM (active) |
| CCCCCCCCCCC=O | inactive |
| C1CCCC1 | inactive |
| CC(C)CCCCCCCCCCCCCCC(=O)O | inactive |
| Oc1ccc(Cl)cc1Sc1cc(Cl)ccc1O | 34.6 µM (active) and 29.8 µM (active) |
| CC1=NC(C)OC1C (stereo not drawn) | inactive |
| C=C(C)C(=O)OCC[N+](C)(C)C | inactive |
| CCCCCOC(=O)CCCC | inactive |
| CCC(C)(C)C1CCCCC1OC(C)=O (stereo not drawn) | inactive |
| Clc1ccc2nsnc2c1NC1=NCCN1 | inactive |
| CCCCCCC[N+](CC)(CC)CCCCc1ccc(Cl)cc1 | inactive |
| Cc1cccc(S(=O)(=O)O)c1C | inactive |
| CSc1ccc(C(=O)c2[nH]c(=O)[nH]c2C)cc1 | inactive |
| CCN(C(=O)N(CC)c1ccccc1)c1ccccc1 | inactive |
| ON=C1CCCC1 | inactive |
| On1ccccc1=S | 0.385 µM (active) |
| Cc1ccc(O)c(C(C)(C)C)c1 | 24.5 µM (active) and inactive |
| O=C1c2ccccc2Cc2ccccc21 | inactive |
| C[C@H]1[C@H]2CC[C@H]3[C@@H]4CC=C5C[C@@H](N(C)C)CC[C@]5(C)[C@H]4CC[C@]23CN1C | inactive |
| O=C(OCC1CO1)C1CCCCC1C(=O)OCC1CO1 (stereo not drawn) | inactive |
| Fc1ccc(C(c2ccc(F)cc2)N2CCN(C/C=C/c3ccccc3)CC2)cc1 | inactive |
